Measured values reported in PubChem BioAssay.
Unmarked numbers belong to inactive results. Where a call stands in place of a potency, no number is given. For some of these results: Potency and affinity values are given separately. Calls of active or inactive are those of the source. Unless noted, no rule for the calls is given here.

What was measured:
[1] = antimalarial activity against Dd2 strain (AID 2302;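 active = growth inhibition above 50% at the single 2 µM test dose, taken to imply half-maximal potency below 2 µM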); conditions: P. falciparum Dd2 in RBCs, LDH growth readout, 72 h; at 2 µM; stronger effect = higher value
[2] = human hepatoma cell viability loss – ATP luminescence, cytotoxicity control for P. falciparum antimalarial project, primary screen (AID 2303;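 active = inhibition above 50%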); conditions: HepG2 viability, 24-48 h, at 10 µM, stronger effect = higher value
[3] = biological target: L-lactate dehydrogenase (Plasmodium falciparum (isolate CDC / Honduras)) (UniProt Q27743); test: PfLDH activity inhibition – cell lysate, 3D7 strain, counter-screen for P. falciparum growth inhibition project (AID 2304); conditions: P. falciparum 3D7 crude extract, LDH APAD/NBT absorbance; at 2 µM; stronger effect = higher value
[4] = inhibition of 3D7 malaria parasite growth – strain 3D7 (AID 2306); conditions: P. falciparum 3D7 erythrocytic growth, LDH absorbance, 72 h; at 2 µM; stronger effect = higher value
[5] = biological target: Calcium-dependent protein kinase 1 (Plasmodium falciparum (isolate 3D7)) (UniProt P62344); test: PfCDPK1 kinase inhibitors, biochemical, TCAMS library (AID 1159585; cut-off not given, nearly all actives have IC50 up to about 0.98 µM;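 also: inhibitors leave more ATP so luminescence rises with inhibition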); conditions: recombinant PfCDPK1, Kinase-Glo ATP depletion luminescence
[6] = biological target: Plasmodium falciparum protein kinase 6 (PK6, PF3D7_1337100) (UniProt Q8IDW1); test: PfPK6 kinase inhibitors, biochemical, TCAMS library (AID 1159586); conditions: recombinant PfPK6, Kinase-Glo ATP depletion luminescence
[7] = biological target: Protein kinase 7 (PK7), Plasmodium falciparum 3D7 (PF3D7_0213400) (UniProt Q7YTF7); test: inhibition of Plasmodium PK7 catalytic activity – biochemical, TCAMS antimalarial set, Kinase-Glo luminescence (AID 1159587); conditions: recombinant PfPK7, Kinase-Glo ATP depletion luminescence
[8] = biological target: Calcium-dependent protein kinase 4 (Plasmodium falciparum (isolate 3D7)) (UniProt Q8IBS5); test: PfCDPK4 kinase inhibitors, biochemical, TCAMS library (AID 1159588; cut-off not given, nearly all actives have IC50 up to about 0.91 µM); conditions: recombinant PfCDPK4, Kinase-Glo ATP depletion luminescence
Calcium-dependent protein kinase 4 (Plasmodium falciparum (isolate 3D7)), sequence (Q8IBS5 whole entry, looked up): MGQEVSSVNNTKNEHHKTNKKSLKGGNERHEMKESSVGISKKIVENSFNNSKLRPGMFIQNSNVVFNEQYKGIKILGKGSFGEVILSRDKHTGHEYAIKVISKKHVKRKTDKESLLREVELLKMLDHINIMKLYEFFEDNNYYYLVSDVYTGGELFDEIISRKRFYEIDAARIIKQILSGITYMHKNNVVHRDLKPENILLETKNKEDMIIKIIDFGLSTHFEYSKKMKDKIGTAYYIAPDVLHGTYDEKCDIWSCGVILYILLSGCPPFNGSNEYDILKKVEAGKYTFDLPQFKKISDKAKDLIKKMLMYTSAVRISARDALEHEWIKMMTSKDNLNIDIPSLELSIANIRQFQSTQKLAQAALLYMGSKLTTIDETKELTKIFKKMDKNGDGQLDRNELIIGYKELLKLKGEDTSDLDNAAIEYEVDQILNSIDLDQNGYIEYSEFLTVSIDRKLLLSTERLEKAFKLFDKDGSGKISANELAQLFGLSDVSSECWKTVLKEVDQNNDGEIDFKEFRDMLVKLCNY

Calcium-dependent protein kinase 1 (Plasmodium falciparum (isolate 3D7)), sequence (P62344 whole entry, looked up): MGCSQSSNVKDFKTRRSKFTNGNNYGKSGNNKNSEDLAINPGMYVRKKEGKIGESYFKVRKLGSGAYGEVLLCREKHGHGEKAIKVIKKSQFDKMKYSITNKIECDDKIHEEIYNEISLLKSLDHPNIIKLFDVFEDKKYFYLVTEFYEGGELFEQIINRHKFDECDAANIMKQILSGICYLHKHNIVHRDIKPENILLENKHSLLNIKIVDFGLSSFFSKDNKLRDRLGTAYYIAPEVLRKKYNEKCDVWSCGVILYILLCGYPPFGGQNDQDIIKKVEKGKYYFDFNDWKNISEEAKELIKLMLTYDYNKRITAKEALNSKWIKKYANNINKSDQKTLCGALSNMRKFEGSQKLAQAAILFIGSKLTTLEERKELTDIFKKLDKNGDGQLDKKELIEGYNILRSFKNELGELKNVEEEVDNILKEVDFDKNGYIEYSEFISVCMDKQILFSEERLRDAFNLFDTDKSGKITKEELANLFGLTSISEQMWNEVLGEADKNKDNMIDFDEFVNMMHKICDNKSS
Plasmodium falciparum protein kinase 6 (PK6, PF3D7_1337100), sequence (Q8IDW1 1-305): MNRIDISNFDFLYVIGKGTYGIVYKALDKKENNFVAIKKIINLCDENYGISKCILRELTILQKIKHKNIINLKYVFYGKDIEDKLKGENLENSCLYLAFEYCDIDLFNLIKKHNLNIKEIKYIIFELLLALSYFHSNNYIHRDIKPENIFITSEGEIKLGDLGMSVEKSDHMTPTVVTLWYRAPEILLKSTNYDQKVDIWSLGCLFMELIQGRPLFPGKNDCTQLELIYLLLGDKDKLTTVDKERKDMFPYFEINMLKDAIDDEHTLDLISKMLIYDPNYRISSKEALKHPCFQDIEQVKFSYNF
L-lactate dehydrogenase (Plasmodium falciparum (isolate CDC / Honduras)), sequence (Q27743 whole entry, looked up): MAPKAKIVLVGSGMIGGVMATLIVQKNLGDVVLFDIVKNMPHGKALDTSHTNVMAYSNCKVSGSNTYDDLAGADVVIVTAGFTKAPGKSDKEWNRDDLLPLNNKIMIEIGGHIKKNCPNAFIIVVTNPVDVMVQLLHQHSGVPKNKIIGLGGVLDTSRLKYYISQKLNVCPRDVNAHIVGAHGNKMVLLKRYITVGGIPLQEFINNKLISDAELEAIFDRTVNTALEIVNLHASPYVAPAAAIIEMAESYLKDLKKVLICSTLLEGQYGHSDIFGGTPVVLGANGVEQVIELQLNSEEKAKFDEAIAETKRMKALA
Protein kinase 7 (PK7), Plasmodium falciparum 3D7 (PF3D7_0213400), sequence (Q7YTF7 1-343): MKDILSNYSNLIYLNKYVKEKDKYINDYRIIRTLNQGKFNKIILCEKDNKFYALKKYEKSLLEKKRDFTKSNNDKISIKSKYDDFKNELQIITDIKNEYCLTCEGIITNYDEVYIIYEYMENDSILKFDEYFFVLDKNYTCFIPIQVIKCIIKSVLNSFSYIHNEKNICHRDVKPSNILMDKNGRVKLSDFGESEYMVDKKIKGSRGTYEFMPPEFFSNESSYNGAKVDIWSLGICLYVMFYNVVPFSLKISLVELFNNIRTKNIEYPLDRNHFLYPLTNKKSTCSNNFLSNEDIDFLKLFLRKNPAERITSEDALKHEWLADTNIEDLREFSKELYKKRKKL

Row | SMILES | growth inhibition [1] | inhibition [2] | inhibition [3] [%] | growth inhibition [4] | outcome [5] | outcome [6] | outcome [7] | outcome [8]
1 | O=C(Nc1cc(F)cc(-c2cccnc2)c1)c1ccc2c(=O)n(Cc3ccccc3)cnc2c1 | 11% | 7% | 2 | 98% (active) | inactive | inactive | inactive | inactive
2 | O=C(NC1CCC(N2CCC(O)(c3ccc(F)cc3)CC2)CC1)c1cc2ccccc2[nH]1 (stereo not drawn) | 8% | 9% | -4 | 94% (active) | inactive | inactive | inactive | inactive
3 | CCN(CC)S(=O)(=O)c1ccc(C(=O)Oc2ccccc2N(Cc2ccc(OC)cc2)C2=NS(=O)(=O)c3ccccc32)cc1 | 63% (active) | 0% | -3 | 98% (active) | inactive | inactive | inactive | inactive
4 | Cc1[nH]c(-c2ccc(F)cc2)cc1C(=O)NC1CCN(Cc2ccccc2)CC1 | 9% | 6% | -2 | 84% (active) | inactive | inactive | inactive | inactive
5 | Cc1ncsc1CCN1C(=O)CC2(C1=O)C(=O)N(Cc1ccccc1)c1ccc(Cl)cc12 (stereo not drawn) | 46% | 0% | 1 | 86% (active) | inactive | inactive | inactive | inactive
6 | CCCCCC1c2[nH]c3ccccc3c2CCN1C(=O)OCc1ccccc1 (stereo not drawn) | 68% (active) | 3% | -3 | 93% (active) | inactive | inactive | inactive | inactive
7 | O=C(Cc1cn(-c2ccccc2)nc1-c1ccc(Cl)cc1)Nc1nccs1 | 8% | 9% | 1 | 88% (active) | inactive | inactive | inactive | inactive
8 | CCc1ccc(S(=O)(=O)Nc2ccc(CCN(C)C3CCN(C)CC3)cc2)cc1 | 9% | 25% | -4 | 86% (active) | inactive | inactive | inactive | inactive
9 | CCOc1cc(C)ccc1N1CCN(CCN2CCC(NC(=O)c3ccc(-c4ccc(C#N)cc4)cc3)CC2)CC1 | 3% | 9% | -1 | 84% (active) | inactive | inactive | inactive | inactive
10 | CC1(C)N=C(NC(=O)c2cc([N+](=O)[O-])cc([N+](=O)[O-])c2)N=C(N)N1OCc1cccc2ccccc12 | 20% | 66% (active) | -6 | 94% (active) | inactive | inactive | inactive | inactive
11 | COc1cc(-c2cc(-c3ccc(OCCN(C)C)cc3)[nH]c2-c2ccncc2)ccc1Cl | 100% (active) | 28% | -2 | 101% (active) | inactive | inactive | inactive | inactive
12 | CC(=O)c1c(Nc2c(C)cc(C)cc2C)oc(C)cc1=O | 83% (active) | 7% | 7 | 95% (active) | inactive | inactive | inactive | inactive
13 | Cc1ccc2nc(C)n(C3CCN(C(=O)Cc4ccccc4C)CC3)c2c1 | 100% (active) | 2% | 1 | 100% (active) | inactive | inactive | inactive | inactive
14 | COc1ccc(Oc2cnc(N)nc2N)c(C(C)C)c1 | -2% | 58% (active) | 4 | 97% (active) | inactive | inactive | inactive | inactive
15 | FC(F)(F)c1ccc2nccc(NN=Cc3ccccc3Cl)c2c1 | 83% (active) | -6% | 5 | 101% (active) | inactive | inactive | inactive | inactive
16 | CN1CCN(c2ccnc3ccc(NC(=O)Nc4ccc(-c5ccncc5)c5ccccc45)cc23)CC1 | 84% (active) | 76% (active) | -4 | 101% (active) | inactive | inactive | inactive | inactive
17 | COc1ccc2cc(CNCCCCCCNCc3ccc4cc(OC)ccc4c3)ccc2c1 | 92% (active) | 100% (active) | -6 | 100% (active) | inactive | inactive | inactive | inactive
18 | CCC1N=C(N)N=C(N)N1OCc1ccc(Cl)c(Cl)c1 (stereo not drawn) | 90% (active) | 54% (active) | -4 | 93% (active) | inactive | inactive | inactive | inactive
19 | CCN(CC)CCN(CCN(CC)CC)c1ccc2c(c1)Sc1c(Cl)ccc(Cl)c1S2 | 94% (active) | 31% | -5 | 98% (active) | inactive | inactive | inactive | inactive
20 | O=c1sn(-c2csc3ccccc23)c2ccccc12 | 54% (active) | 14% | -6 | 94% (active) | inactive | inactive | inactive | inactive
21 | Nc1c(Cl)cc(C(O)CNCCCCCOCCc2ccc3occc3c2)cc1Cl (stereo not drawn) | 74% (active) | -2% | -1 | 99% (active) | inactive | inactive | inactive | inactive

Row | SMILES | growth inhibition [1] | inhibition [2] | inhibition [3] [%] | growth inhibition [4] | outcome [5] | outcome [6] | outcome [7] | outcome [8]
22 | O=C(NC1CCCCC1)c1ccc(O)c(-c2cccc(C(F)(F)F)c2)c1 | 87% (active) | 8% | 0 | 97% (active) | inactive | inactive | inactive | inactive
23 | CNCCCNc1ccnc2cc(Cl)ccc12 | 25% | 11% | -1 | 101% (active) | inactive | inactive | inactive | inactive
24 | O=C(NCc1ccccc1)NC(CCCN1CCC(Oc2cccc(Cl)c2)CC1)c1ccc(Cl)c(Cl)c1 (stereo not drawn) | 57% (active) | 15% | 4 | 81% (active) | inactive | inactive | inactive | inactive
25 | Cc1cc(Nc2ccccc2)nc(Nc2ccccc2)n1 | 74% (active) | 0% | -1 | 96% (active) | inactive | inactive | inactive | inactive
26 | CN(C)Cc1cc2c(O)c(Cc3ccccc3)ccc2o1 | 69% (active) | 3% | -8 | 85% (active) | inactive | inactive | inactive | inactive
27 | CCC(C)CC(=O)Nc1ccc(OC)c(S(=O)(=O)N[C@@H]2CCN(C#N)C2)c1 (stereo partly drawn) | 77% (active) | 16% | 0 | 94% (active) | inactive | inactive | inactive | inactive
28 | Cc1cccc2[nH]c(-c3cccc(-c4cccc(NC(=O)C(C)CN5CCN(C)CC5)c4)c3)nc12 (stereo not drawn) | 99% (active) | 17% | 1 | 99% (active) | inactive | inactive | inactive | inactive
29 | CC(=O)N1Cc2ccccc2C1=O | -1% | 10% | -4 | 97% (active) | inactive | inactive | inactive | inactive
30 | O=C(Nc1cccc(C(F)(F)F)c1)c1cc([N+](=O)[O-])cc2cn[nH]c12 | 69% (active) | 60% (active) | 3 | 101% (active) | inactive | inactive | inactive | inactive
31 | COc1cccc(CCNCCCCCCNCCc2ccc(Cl)cc2)c1 | 3% | 32% | -1 | 100% (active) | inactive | inactive | inactive | inactive
32 | COc1cccc(C2CCN(CCN3CCC(NC(=O)c4ccc(-c5ccc(C#N)cc5)cc4)CC3)CC2)c1 | 47% | 28% | 6 | 98% (active) | inactive | inactive | inactive | inactive
33 | COc1cc2nc(NCc3cccc(CNC(=O)c4ccc(-c5ccc(C(C)=O)cc5)cc4)c3)nc(N)c2cc1OC | 72% (active) | 32% | -2 | 100% (active) | inactive | inactive | inactive | inactive
34 | COc1ccc(CC2(c3ccc(F)cc3)N=C(N)N(CCCc3cccnc3)C2=O)cc1 (stereo not drawn) | 97% (active) | 12% | 0 | 98% (active) | inactive | inactive | inactive | inactive
35 | CCc1ccccc1N=C1c2c(cccc2[N+](=O)[O-])C(=O)C1C(C)=O (stereo not drawn) | 96% (active) | -6% | 4 | 99% (active) | inactive | inactive | inactive | inactive
36 | O=C(Nc1ccccc1)N(Cc1ccccc1-c1cccc(CNCc2ccc3c(c2)OCO3)c1)C1CCN(Cc2ccccc2)CC1 | 64% (active) | 35% | 1 | 101% (active) | inactive | inactive | inactive | inactive
37 | COc1ccc(C(=O)CCC(=O)N(Cc2ccc(-c3ccc(CNCCc4ccc(S(C)(=O)=O)cc4)cn3)cc2)C(C)CN(C)C)cc1F (stereo not drawn) | 85% (active) | 13% | -8 | 98% (active) | inactive | inactive | inactive | inactive
38 | CN(C)CCOc1cc(NC(=O)c2ccc(-c3ccc(Cl)cc3Cl)cc2)ccc1-c1ccccc1 | 26% | 45% | -4 | 98% (active) | inactive | inactive | inactive | inactive
39 | Cc1cccc(CN2CCCN(Cc3ccc(C(=O)Nc4ccc(Cl)cc4)cc3)CC2)c1 | 17% | 54% (active) | 3 | 92% (active) | inactive | inactive | inactive | inactive
40 | COc1ccc(C(=O)N2CCc3cc4nccc(N5CCN6CCC[C@H]6C5)c4cc32)cc1 | 50% (active) | 1% | -12 | 98% (active) | inactive | inactive | inactive | inactive
41 | COc1cccc2c(NN=Cc3cccc([N+](=O)[O-])c3)ccnc12 | 47% | 12% | -7 | 100% (active) | inactive | inactive | inactive | inactive
